Reference: PubChem BioAssay (NCI)
Compounds without any hit were thinned out: in the full panel of roughly 83,000, 20% have a hit.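 Growth was measured after 48 h exposure to one concentration of compound in 96-well plates. Values under 10 count as active.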 A number with no mark means an inactive call. The source made the active and inactive calls.

Tested on: HOP-62 NSCLC
Test: NCI-60 one-dose screen, 48 h (100 = growth as untreated, 0 = no growth, -100 = all killed)
Settings: 10 µM unless noted

| Compound | growth |
| --- | --- |
| COc1ccc(C2CC(c3ccc(OC)c(OC)c3)=NN2C(=O)c2cc(OC)c(OC)c(OC)c2)c(OC)c1 (centres undefined) | 76.1% |
| CCOC(=O)c1c2c(c(C)n1Cc1ccc(OC)cc1)-c1nc(N)ncc1CC2 | 83.5% |
| O=C1N(C2CCCCC2)C(=O)N1C1CCCCC1 | 57.5% |
| O=c1ccn(C2OC(CO)C(O)C2F)c(=O)[nH]1 (centres undefined) | 103% |
| CCCn1cnc2c1c(=O)n(CCCCC(C)=O)c(=O)n2C | 101% |
| CCCCc1nc(Cl)c(CO)n1Cc1ccc(-c2ccccc2-c2nn[nH]n2)cc1 | 97.7% |
| COc1ccc(C2CC(c3cccc(Nc4ccnc5cc(Cl)ccc45)c3)=NN2C=O)cc1 (centres undefined) | 27% |
| O=c1c(O)cccn1CCCNCCCN(CCCn1cccc(O)c1=O)CCCn1cccc(O)c1=O | 106% |
| COc1ccc2nc(-c3ccc(-n4cncc4-c4ccc(OC)c(N)c4)cc3)sc2c1 | 116% |
| Cc1cc(NC(=O)Nc2cc(Cl)ccc2C)no1 | 96.2% |
| O=C1NCN(c2ccccc2)C12CCN(CCCC(c1ccc(F)cc1)c1ccc(F)cc1)CC2 | 82.9% |
| CCC(O)C(C)(C)C (centres undefined) | 115% |
| COc1ncc(-c2ccc3nccc(C#CCN4CCN(S(C)(=O)=O)CC4)c3c2)cc1NS(=O)(=O)c1ccc(F)cc1F | 9.92% (active) |
| O=C(Nc1ccc(Cl)cc1)c1cc2c(cc1O)[nH]c1ccccc12 | -2.15% (active) |
| O=C1c2ccccc2C(=O)c2c1cccc2-n1nnc2ccccc21 | 101% |
| Cc1nn(-c2ccccc2)c2c1oc(=O)c1cc(Cl)ccc12 | 91.6% |
| CCC1=C(c2ccc(OC)cc2)C(C)(C)Oc2c1ccc(O)c2CN1CCCC1 | 18.7% |
| O=C(NCCc1ccccc1)C1CCC(=O)N1Cc1ccc(Br)cc1 (centres undefined) | 93% |
| N#Cc1ccc(NC(=O)Nc2ccc(Oc3ccc(NC(=O)Nc4ccc(C#N)cc4)cc3)cc2)cc1 | 31.6% |

| Compound | growth |
| --- | --- |
| COc1ccc2c(c1)C(=O)c1c-2c(OCCN(C)C)nc2cc(OC)ccc12 | 14.9% |
| O=C(Nc1cccc([N+](=O)[O-])c1)c1cccc(C(=O)Nc2cccc([N+](=O)[O-])c2)c1 | 106% |
| CCCCCCCCCCCCCCCCCC1=NC(C)(C)CN1CCO | -74.9% (active) |
| COc1ccc(OC)c(NC(=O)c2cc3oc4ccccc4c3cc2O)c1 | 72.4% |
| CN1C(=O)/C(=C/c2nc(-c3cccc(F)c3)n3ccccc23)c2ccccc21 | 80.7% |
| O=C(CN1CCCCC1)Sc1nnc2sc3ccccc3n12 | 89.9% |
| C[C@]12CC[C@@H]3c4ccc(O)c([N+](=O)[O-])c4CC[C@H]3[C@@H]1CC[C@@H]2NS(=O)(=O)c1cccc(Br)c1 | 78.3% |
| Cc1ccsc1/C=C/C1=NCCCN1C | 100% |
| CCCCCCCCCCSc1ncnc2nc[nH]c12 | 86.3% |
| C[n+]1c2ccccc2c(NC2CCNCC2)c2[nH]c3ccccc3c21 | 26.5% |
| COc1cccc2c1O/C(=C\c1c([N+](=O)[O-])ncn1C)C2=O | 105% |
| CC[C@@H]1OC(=O)[C@H](C)[C@@H](O[C@H]2C[C@@](C)(OC)[C@@H](O)[C@H](C)O2)[C@H](C)[C@@H](O[C@@H]2O[C@H](C)C[C@H](N(C)C)[C@H]2O)[C@](C)(O)C[C@@H](C)[C@@H]2N[C@@H](COCCOC)O[C@H]([C@H]2C)[C@]1(C)O | 107% |
| O=C1C[C@@H]2/C(=C(O)\C=C\c3ccccc3)C(=O)C=C[C@@H]2O1 | 2.64% (active) |
| Cc1cc2c(cc1[N+](=O)[O-])NC(CNC(C)C)CC2 (centres undefined) | 103% |
| CCCCN(CCCC)CCCOC(=O)c1ccc(N)cc1 | 88.7% |
| C=C(C[C@](O)(C(=O)/C=C/c1ccc(Cl)cc1)C(=O)OC)c1ccccc1 | 54% |
| CCN1C[C@@H](C)n2c(c(O)c3c(=O)n(Cc4ccc(F)c(Cl)c4)nc(C(=O)NC)c32)C1=O | 26% |
| Cc1nnc(Nc2ccc(NC(=O)Nc3ccc(Cl)cc3)cc2)c2ccccc12 | 4.62% (active) |

Tested on: NCI-H460 lung
Test: as above
Settings: 10 µM unless noted

| Compound | growth |
| --- | --- |
| COc1ccc(C2CC(c3ccc(OC)c(OC)c3)=NN2C(=O)c2cc(OC)c(OC)c(OC)c2)c(OC)c1 (centres undefined) | 78.5% |
| CCOC(=O)c1c2c(c(C)n1Cc1ccc(OC)cc1)-c1nc(N)ncc1CC2 | 111% |
| O=C1N(C2CCCCC2)C(=O)N1C1CCCCC1 | 39% |
| O=c1ccn(C2OC(CO)C(O)C2F)c(=O)[nH]1 (centres undefined) | 113% |
| CCCn1cnc2c1c(=O)n(CCCCC(C)=O)c(=O)n2C | 103% |
| CCCCc1nc(Cl)c(CO)n1Cc1ccc(-c2ccccc2-c2nn[nH]n2)cc1 | 108% |
| COc1ccc(C2CC(c3cccc(Nc4ccnc5cc(Cl)ccc45)c3)=NN2C=O)cc1 (centres undefined) | 11.2% |
| O=c1c(O)cccn1CCCNCCCN(CCCn1cccc(O)c1=O)CCCn1cccc(O)c1=O | 99% |
| COc1ccc2nc(-c3ccc(-n4cncc4-c4ccc(OC)c(N)c4)cc3)sc2c1 | 100% |
| Cc1cc(NC(=O)Nc2cc(Cl)ccc2C)no1 | 102% |
| O=C1NCN(c2ccccc2)C12CCN(CCCC(c1ccc(F)cc1)c1ccc(F)cc1)CC2 | 37.3% |
| CCC(O)C(C)(C)C (centres undefined) | 105% |
| COc1ncc(-c2ccc3nccc(C#CCN4CCN(S(C)(=O)=O)CC4)c3c2)cc1NS(=O)(=O)c1ccc(F)cc1F | 6.27% (active) |
| O=C(Nc1ccc(Cl)cc1)c1cc2c(cc1O)[nH]c1ccccc12 | 12.5% |
| O=C1c2ccccc2C(=O)c2c1cccc2-n1nnc2ccccc21 | 111% |
| Cc1nn(-c2ccccc2)c2c1oc(=O)c1cc(Cl)ccc12 | 107% |
| CCC1=C(c2ccc(OC)cc2)C(C)(C)Oc2c1ccc(O)c2CN1CCCC1 | -38.1% (active) |
| O=C(NCCc1ccccc1)C1CCC(=O)N1Cc1ccc(Br)cc1 (centres undefined) | 102% |
| N#Cc1ccc(NC(=O)Nc2ccc(Oc3ccc(NC(=O)Nc4ccc(C#N)cc4)cc3)cc2)cc1 | 18.9% |

| Compound | growth |
| --- | --- |
| COc1ccc2c(c1)C(=O)c1c-2c(OCCN(C)C)nc2cc(OC)ccc12 | -70.7% (active) |
| O=C(Nc1cccc([N+](=O)[O-])c1)c1cccc(C(=O)Nc2cccc([N+](=O)[O-])c2)c1 | 74% |
| CCCCCCCCCCCCCCCCCC1=NC(C)(C)CN1CCO | -51.7% (active) |
| COc1ccc(OC)c(NC(=O)c2cc3oc4ccccc4c3cc2O)c1 | 100% |
| CN1C(=O)/C(=C/c2nc(-c3cccc(F)c3)n3ccccc23)c2ccccc21 | 56.1% |
| O=C(CN1CCCCC1)Sc1nnc2sc3ccccc3n12 | 103% |
| C[C@]12CC[C@@H]3c4ccc(O)c([N+](=O)[O-])c4CC[C@H]3[C@@H]1CC[C@@H]2NS(=O)(=O)c1cccc(Br)c1 | 20% |
| Cc1ccsc1/C=C/C1=NCCCN1C | 116% |
| CCCCCCCCCCSc1ncnc2nc[nH]c12 | 65.8% |
| C[n+]1c2ccccc2c(NC2CCNCC2)c2[nH]c3ccccc3c21 | -0.0252% (active) |
| COc1cccc2c1O/C(=C\c1c([N+](=O)[O-])ncn1C)C2=O | 109% |
| CC[C@@H]1OC(=O)[C@H](C)[C@@H](O[C@H]2C[C@@](C)(OC)[C@@H](O)[C@H](C)O2)[C@H](C)[C@@H](O[C@@H]2O[C@H](C)C[C@H](N(C)C)[C@H]2O)[C@](C)(O)C[C@@H](C)[C@@H]2N[C@@H](COCCOC)O[C@H]([C@H]2C)[C@]1(C)O | 117% |
| O=C1C[C@@H]2/C(=C(O)\C=C\c3ccccc3)C(=O)C=C[C@@H]2O1 | 12.1% |
| Cc1cc2c(cc1[N+](=O)[O-])NC(CNC(C)C)CC2 (centres undefined) | 107% |
| CCCCN(CCCC)CCCOC(=O)c1ccc(N)cc1 | 78.4% |
| C=C(C[C@](O)(C(=O)/C=C/c1ccc(Cl)cc1)C(=O)OC)c1ccccc1 | 88.6% |
| CCN1C[C@@H](C)n2c(c(O)c3c(=O)n(Cc4ccc(F)c(Cl)c4)nc(C(=O)NC)c32)C1=O | 15.2% |
| Cc1nnc(Nc2ccc(NC(=O)Nc3ccc(Cl)cc3)cc2)c2ccccc12 | 26.1% |
